Test results: the supplement of paper PMC6522484
Several values for one entry are separate records, joined by “and”; a condition that tells them apart may be missing. Equal entries are not always repeated. ± gives the standard deviation of the averaged measurements.

Tests used:
DLD1 [1] = test: cell viability (CellTiter-Glo) relative to plate median (fraction of plate median); higher = more viable cells; conditions: 5 µM; treatment time 24 h; reporter: 7TFP
Outline: (§1)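 Stable lentiviral TCF/Wnt firefly luciferase reporters (7TFP or TCF4/Wnt) were present in the colorectal cancer cell lines used. These cells received library compounds at a final 5 µM for 24 h, and parallel plates were read for firefly luciferase or CellTiterGlo luminescence. Each well was normalised to the plate median, and the value reported is the mean of two independent replicates.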

HCT116 = test: as above; conditions: 5 µM; treatment time 24 h; reporter: TCF4/Wnt
Outline: as §1

SW480 [2] = test: as above; conditions: 5 µM; treatment time 24 h; reporter: 7TFP
Outline: as §1

DLD1 [3] = test: TCF/Wnt firefly luciferase reporter signal relative to plate median (fraction of plate median); higher = higher Wnt reporter signal; conditions: 5 µM; treatment time 24 h; reporter: 7TFP
Outline: as §1

SW480 [4] = test: as above; conditions: 5 µM; treatment time 24 h; reporter: 7TFP
Outline: as §1

Structure (SMILES)	cell viability (DLD1 [1])	cell viability (HCT116)	cell viability (SW480 [2])	TCF/Wnt firefly luciferase reporter signal (DLD1 [3])	TCF/Wnt firefly luciferase reporter signal (SW480 [4])
O=C(O)CCCc1ccccc1	1.03 and 0.95	0.968 and 0.85	0.993 and 1	1.15 and 1.08	1.01 and 1.04
C=C(C)[C@@H]1CC[C@]2(CO)CC[C@]3(C)[C@H](CC[C@@H]4[C@@]5(C)CC[C@H](O)C(C)(C)[C@@H]5CC[C@]43C)[C@@H]12	0.995 ± 0.064	0.973 ± 0.053	0.978 ± 0.027	1.135 ± 0.0071	1.045 ± 0.0071
CC1CC(OC(=O)C(O)c2ccccc2)CC(C)(C)N1C (stereo not given)	1 ± 0.011	1.05 ± 0.021	1.02	1.05 ± 0.028	1.18 ± 0.057
CS(=O)(=O)CCCCN=C=S	0.722 ± 0.18	0.8885 ± 0.00071	0.83 ± 0.03	0.83 ± 0.067	0.867 ± 0.12
CCCSc1ccc2[nH]c(NC(=O)OC)nc2c1	0.966 ± 0.039	0.893 ± 0.17	0.986 ± 0.016	1.1 ± 0.028	1.04 ± 0.1
C=CCCCCCCCCCCCc1ccco1	0.98 ± 0.085	1 ± 0.069	1.01 ± 0.035	0.854 ± 0.0099	0.957 ± 0.028
CC1CC2C3CCC4=CC(=O)C=CC4(C)C3(F)C(O)CC2(C)C1C(=O)CO (stereo not given)	0.954 ± 0.033	0.895 ± 0.043	0.939 ± 0.026	1.05	1.04 ± 0.057
C[N+](C)(C)CCCCCC[N+](C)(C)C	1.01 ± 0.027	0.903 ± 0.022	0.93 ± 0.072	1.09 ± 0.21	1.1 ± 0.11
CCc1cccc2c3c([nH]c12)C(CC)(CC(=O)O)OCC3 (stereo not given)	0.949 ± 0.073	0.957 ± 0.089	0.921 ± 0.025	1.04 ± 0.021	1.08 ± 0.035
O=C(O)c1cc(=O)c2ccccc2[nH]1	1.01 ± 0.021	0.968 ± 0.16	0.9555 ± 0.0064	0.8765 ± 0.0078	0.986 ± 0.048
C=C[C@@](C)(O)CCC1C(=C)CCC2[C@@](C)(CO)CCC[C@]12C (stereo not given in full)	1.005 ± 0.0071	1.14 ± 0.16	1.1 ± 0.021	0.967 ± 0.017	1.01 ± 0.067
COc1ccc2cc1Oc1ccc(cc1)C[C@H]1c3c(cc4c(c3Oc3cc5c(cc3OC)CCN(C)[C@@H]5C2)OCO4)CCN1C	1.02 ± 0.052	0.934 ± 0.052	1.14 ± 0.035	1 ± 0.054	1.05 ± 0.028
COC(=O)[C@@H]1OC(=O)C2OC23[C@@]1(C)CCC1[C@@]2(C)CCC(=O)C(C)(C)C2C[C@@H](OC(C)=O)[C@]13C (stereo not given in full)	0.993 ± 0.011	1.07 ± 0.078	1.01 ± 0.017	0.86 ± 0.037	1.03 ± 0.046
CN1CCN2c3ccccc3Cc3ccccc3C2C1 (stereo not given)	1.03 ± 0.053	1.08 ± 0.071	1.07 ± 0.021	1.04 ± 0.083	1.08 ± 0.071
O=c1c(O)c(-c2ccc(O)c(O)c2)oc2cc(O)ccc12	0.989 ± 0.073	0.948 ± 0.028	0.969 ± 0.019	1.01 ± 0.097	0.923 ± 0.11
O=C(/C=C/c1ccccc1)c1ccc(O)cc1	0.834 ± 0.11	0.906 ± 0.047	0.898 ± 0.013	0.88 ± 0.1	0.976 ± 0.2
NCCS	1.02 ± 0.014	1.07 ± 0.12	1.035 ± 0.0071	1.21 ± 0.021	1.16 ± 0.092
Cn1c(=O)[nH]c2[nH]cnc2c1=O	1.02 ± 0.042	1.04 ± 0.14	1.04 ± 0.072	0.964 ± 0.011	0.992 ± 0.025
COc1c(N2C[C@@H]3CCCN[C@@H]3C2)c(F)cc2c(=O)c(C(=O)O)cn(C3CC3)c12	0.861 ± 0.14	1.02	1.02 ± 0.069	1.1 ± 0.042	1 ± 0.013
NS(=O)(=O)c1cc(C2(O)NC(=O)c3ccccc32)ccc1Cl (stereo not given)	1.02 ± 0.067	1.02 ± 0.036	0.986 ± 0.1	0.958 ± 0.13	0.981 ± 0.025
C[C@@H]1CC(=O)c2c(ccc3c2C(=O)c2cccc(O)c2C3=O)C1 [Ochromycinone (Isoform C, Compound ID 7613)]	1.02 ± 0.091	1.08 ± 0.099	1.1 ± 0.064	1.09 ± 0.13	1.04 ± 0.11
CCC(=O)O[C@H]1CC[C@H]2[C@@H]3CCc4cc(O)ccc4[C@H]3CC[C@]12C	1.01 ± 0.023	1 ± 0.16	1.02 ± 0.014	0.888 ± 0.11	0.994 ± 0.052
CCN(CCCc1ccccc1)CCCc1ccccc1	1 ± 0.22	1.06 ± 0.021	1.08 ± 0.035	1 ± 0.036	0.916 ± 0.055
CC(C)=CCc1cccc2c(C[C@@H]3NC(=O)[C@H](C)NC3=O)c[nH]c12 [Terezine D]	1.03 ± 0.021	0.9635 ± 0.0021	0.981 ± 0.084	1.12 ± 0.31	0.92 ± 0.0099
C/C1=C2/[N-][C@H]([C@H](CC(N)=O)[C@@]2(C)CCC(=O)NC[C@@H](C)OP(=O)([O-])O[C@H]2[C@@H](O)[C@@H](n3cnc4cc(C)c(C)cc43)O[C@@H]2CO)[C@]2(C)N=C(/C(C)=C3N=C(/C=C4N=C1[C@@H](CCC(N)=O)C\4(C)C)[C@@H](CCC(N)=O)[C@]\3(C)CC(N)=O)[C@@H](CCC(N)=O)[C@]2(C)CC(N)=O.[CH2-][C@H]1O[C@H](n2cnc3c(N)ncnc32)[C@@H](O)[C@H]1O.[Co+3]	0.933 ± 0.021	0.964 ± 0.18	0.998 ± 0.045	0.968 ± 0.13	0.971 ± 0.2
O=c1c(-c2cc(O)c(O)c(O)c2)coc2cc(O)c(O)c(O)c12	1.005 ± 0.0071	1.1 ± 0.078	1.04	1.09 ± 0.035	0.93 ± 0.14
Cc1cccc(C)c1NC(=O)C1CCCCN1C (stereo not given)	1 ± 0.078	0.959 ± 0.1	0.971 ± 0.035	1.05 ± 0.035	1.04 ± 0.12
COc1cccc2c1C(=O)c1c(O)c3c(c(O)c1C2=O)CC(O)(C(C)O)CC3OC1CC(NC=O)C(O)C(C)O1 (stereo not given) [Baumycin C2]	1.02 ± 0.035	1.005 ± 0.0071	1 ± 0.036	1.17 ± 0.12	1.05 ± 0.014
NCCCCCC(=O)O	0.888 ± 0.054	1.02 ± 0.014	0.972 ± 0.083	1 ± 0.11	1.01 ± 0.081
C[C@]12CC[C@@H]3c4ccc(O)cc4CC[C@H]3[C@@H]1C[C@@H](O)[C@@H]2O	1.03 ± 0.035	1.05 ± 0.057	1 ± 0.035	1.07 ± 0.085	1.16 ± 0.071
